Inconclusive results are not listed. Calls of active or inactive are those of the source. Rule for the calls, unless noted: active = hit-call score of the fitted dose curve at least 0.9, where 1 is the maximum; inactive = score below 0.9.

Test [1] addresses Estrogen-related receptor gamma (Homo sapiens) (UniProt P62508). Kind of test: ATG_ERRg_TRANS: Attagene TRANS-FACTORIAL HepG2 Assay for human Estrogen-Related Receptor gamma (ERRg) (AID 2282977; active = hit-call score of the fitted dose curve at least 0.9, where 1 is the maximum;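 note: hits increase reporter signal over DMSO so potencies reflect activators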). Conditions: HepG2 Attagene TRANS reporter, ERRg transactivation. In outline:
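Induction of reporter transcripts through a chimeric NR-Gal4 protein is quantified in transfected human HepG2 liver cells after 24 h chemical exposure, using RT-PCR with capillary electrophoresis detection and DMSO as baseline.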

Test [2] deals with Glucocorticoid receptor (Homo sapiens) (UniProt P04150). Kind of test: ATG_GR_TRANS: Attagene TRANS-FACTORIAL HepG2 Assay for human Glucocorticoid Receptor (GR) (AID 2282978; active = hit-call score of the fitted dose curve at least 0.9, where 1 is the maximum;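 note: activators score as hits since higher reporter transcript over DMSO is fitted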). The settings on record: HepG2 Attagene TRANS GR reporter, mRNA transcription. A digest of the protocol: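 HepG2 transient transfection, multiple reporter units, GAL4-UAS under NR-GAL4 chimera control. 24 h treatment. Reporter mRNA by RT-PCR/CE fluorescence, DMSO as negative control.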
Glucocorticoid receptor (Homo sapiens), sequence (P04150 whole entry, looked up, the tested form may be a part): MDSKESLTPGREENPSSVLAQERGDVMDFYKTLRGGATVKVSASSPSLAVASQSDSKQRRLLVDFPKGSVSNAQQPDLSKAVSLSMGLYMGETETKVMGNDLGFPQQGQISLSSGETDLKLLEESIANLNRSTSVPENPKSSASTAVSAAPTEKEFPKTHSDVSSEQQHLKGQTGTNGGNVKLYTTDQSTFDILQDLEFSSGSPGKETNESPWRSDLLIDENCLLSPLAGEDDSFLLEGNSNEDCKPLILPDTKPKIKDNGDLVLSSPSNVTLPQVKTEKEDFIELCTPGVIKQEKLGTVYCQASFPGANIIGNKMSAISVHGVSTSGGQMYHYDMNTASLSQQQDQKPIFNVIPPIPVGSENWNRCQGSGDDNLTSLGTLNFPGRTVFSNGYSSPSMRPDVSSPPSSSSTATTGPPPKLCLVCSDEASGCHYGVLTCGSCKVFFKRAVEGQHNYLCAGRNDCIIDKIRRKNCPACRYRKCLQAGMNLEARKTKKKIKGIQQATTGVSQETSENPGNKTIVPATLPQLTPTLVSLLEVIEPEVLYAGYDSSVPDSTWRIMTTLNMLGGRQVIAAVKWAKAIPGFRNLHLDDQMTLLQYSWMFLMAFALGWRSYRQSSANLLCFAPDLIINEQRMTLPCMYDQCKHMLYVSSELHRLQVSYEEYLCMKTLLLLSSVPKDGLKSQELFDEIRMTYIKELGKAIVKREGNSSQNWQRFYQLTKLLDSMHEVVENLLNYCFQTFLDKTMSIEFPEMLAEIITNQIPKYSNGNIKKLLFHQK

Test [3] addresses Oxysterols receptor LXR-alpha (Homo sapiens) (UniProt Q13133). Kind of test: ATG_LXRa_TRANS: Attagene TRANS-FACTORIAL HepG2 Assay for human Liver X Receptor alpha (LXRa) (AID 2282980; active = hit-call score of the fitted dose curve at least 0.9, where 1 is the maximum). The settings on record: HepG2 Attagene TRANS reporter, LXRa transactivation. A digest of the protocol:
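HepG2 cells transiently transfected with GAL4-UAS reporter units for chimeric NR-Gal4 proteins, exposed to chemicals for 24 h. Reporter mRNA quantified by RT-PCR and capillary electrophoresis; gain of signal fitted relative to DMSO.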

Test [4] concerns the target Oxysterols receptor LXR-beta (Homo sapiens) (UniProt P55055). Kind of test: ATG_LXRb_TRANS: Attagene TRANS-FACTORIAL HepG2 Assay for human Liver X Receptor beta (LXRb) (AID 2282981; active = hit-call score of the fitted dose curve at least 0.9, where 1 is the maximum). Conditions: HepG2 Attagene TRANS GAL4-LXRb reporter, mRNA. A digest of the protocol:
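Multiplexed reporter assay, HepG2, 24 h dosing. Fluorescence of labelled RT-PCR products after capillary electrophoresis gives transcript level; positive fitting direction relative to DMSO.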

The nature of test [5]: ATG_M_06_TRANS: Attagene TRANS-FACTORIAL HepG2 Assay for M06 Transcription Factor (Internal Marker) (AID 2282983; active = hit-call score of the fitted dose curve at least 0.9, where 1 is the maximum). The settings on record: HepG2 Attagene TRANS M06 internal marker reporter. A digest of the protocol:
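mRNA levels of a reporter transcript, quantified as FAM fluorescence on capillary electrophoresis, served as readout. HepG2 cells expressing exogenous GAL4-chimera reporter constructs were exposed for 24 h. Gain of signal over DMSO was evaluated.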

A short description of test [6]: ATG_M_32_TRANS: Attagene TRANS-FACTORIAL HepG2 Assay for M32 Transcription Factor (Internal Marker) (AID 2282984; active = hit-call score of the fitted dose curve at least 0.9, where 1 is the maximum;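 note: transcript level of a background control reporter unit measured by RT-PCR and capillary electrophoresis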). The settings on record: HepG2 Attagene TRANS M32 internal marker reporter. In outline: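 Internal-marker readout from a multiplexed transcription reporter panel. HepG2 cells were transfected with GAL4-UAS reporter units, treated 24 hours, and reporter transcript levels determined by fluorescence after RT-PCR and capillary separation.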

In test [7] the target is Nuclear receptor subfamily 4 group A member 2 (Homo sapiens) (UniProt P43354). Kind of test: ATG_NURR1_TRANS: Attagene TRANS-FACTORIAL HepG2 Assay for human Nuclear Receptor Related Protein 1 (NURR1) (AID 2282985; active = hit-call score of the fitted dose curve at least 0.9, where 1 is the maximum). The settings on record: HepG2 Attagene TRANS reporter, mRNA readout. In outline:
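Endpoint: reporter mRNA increase relative to DMSO. HepG2 cells transfected with reporter units, treated 24 h; RNA processed by RT-PCR, labelling, HpaI digestion and capillary electrophoresis.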

The target in test [8] is Transcriptional activator Myb (Homo sapiens) (UniProt P10242). Kind of test: ATG_Myb_CIS: Attagene CIS-FACTORIAL HepG2 Assay for human Myeloblastosis (Myb) Proto-Oncogene Transcription Factor (AID 2282986). Conditions: HepG2 Attagene CIS-FACTORIAL Myb reporter transcription; actives raise or lower the signal. A digest of the protocol:
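Multiplexed cis-reporter system in HepG2: transient transfection, 24 h treatment, mRNA readout by RT-PCR and capillary electrophoresis. Both increases and decreases are scored versus DMSO negative control.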

Test [9] has as its target Nuclear respiratory factor 1 (Homo sapiens) (UniProt Q16656). Kind of test: ATG_NRF1_CIS: Attagene CIS-FACTORIAL HepG2 Assay for human Nuclear Respiratory Factor 1 (NRF1) Orphan Gene (AID 2282987). The settings on record: HepG2 NRF1 cis-element reporter, Attagene multiplex; actives raise or lower the signal. A digest of the protocol: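 Endogenous factor activity was captured via cis-element-driven reporter transcripts in HepG2 cells. Following 24 h chemical treatment, transcripts were quantified by RT-PCR and capillary electrophoresis.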

For test [10], the target named is Myc proto-oncogene protein (Homo sapiens) (UniProt P01106). Kind of test: ATG_Myc_CIS: Attagene CIS-FACTORIAL HepG2 Assay for human Myelocytomatosis (Myc) Proto-Oncogene Transcription Factor (AID 2282990). The settings on record: HepG2, Attagene cis-reporter transcription factor activity; actives raise or lower the signal. In outline:
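Transiently transfected HepG2 cells bearing cis-promoter reporter units for endogenous transcription factors; 24 h exposure. Reporter mRNA measured by RT-PCR, 6-FAM primer extension, HpaI cut and capillary electrophoresis; bidirectional fit relative to DMSO.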

Test [11] in a line: ATG_Oct_MLP_CIS: Attagene CIS-FACTORIAL HepG2 Assay for human Octamer-Binding Transcription Factor (Oct) (AID 2282993). Conditions: HepG2 Attagene cis-factorial Oct reporter, mRNA; actives raise or lower the signal. In outline:
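Read-out: reporter mRNA via RT-PCR plus capillary electrophoresis of 6-FAM-labelled fragments. Transiently transfected HepG2, 24 h exposure, endogenous TF activity on cis elements. Gain or loss of signal fitted relative to DMSO.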

In test [12] the target is Cellular tumor antigen p53 (Homo sapiens) (UniProt P04637). Kind of test: ATG_p53_CIS: Attagene CIS-FACTORIAL HepG2 Assay for human p53 Transcription Factor (AID 2282994). The settings on record: HepG2 p53 cis-element reporter, Attagene mRNA; actives raise or lower the signal. A digest of the protocol:
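In HepG2 cells, reporter transcription units under cis-regulatory promoters were transiently introduced. Following 24 h treatment, RNA was processed to labelled, digested cDNA fragments read by capillary electrophoresis; fitting was bidirectional versus DMSO.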

A short description of test [13]: BSK_3C_TissueFactor: BioMAP Diversity Plus: 3C Assay for Tissue Factor Biomarker Activity (AID 2282997). Conditions: BioMAP 3C HUVEC, tissue factor biomarker readout; actives raise or lower the signal. A digest of the protocol: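 Tissue Factor measured by ELISA, 24 h after treatment of primary HUVEC in the BioMAP 3C setting.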
A short description of test [14]: BSK_3C_uPAR: BioMAP Diversity Plus: 3C Assay for Urokinase-type plasminogen activator receptor (uPAR) Biomarker Activity (AID 2282998). Conditions: BioMAP 3C HUVEC, uPAR biomarker ELISA; actives raise or lower the signal. In outline:
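HUVEC primary cells; 24 h post-dose; uPAR by ELISA; gain or loss of signal fitted bidirectionally vs DMSO baseline.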

Test [15] can be described thus: BSK_3C_VCAM1: BioMAP Diversity Plus: 3C Assay for Vascular cell adhesion molecule 1 (VCAM1) Biomarker Activity (AID 2282999). The settings on record: BioMAP 3C HUVEC, VCAM1 ELISA, cytokine-stimulated; actives raise or lower the signal. A digest of the protocol:
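HUVEC primary cells, 24 h compound exposure; VCAM-1 by ELISA; gain/loss of signal fitted bidirectionally vs DMSO baseline.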

In test [16] the target is Hepatocyte nuclear factor 4-alpha (Homo sapiens) (UniProt P41235). Kind of test: ATG_HNF4a_TRANS: Attagene TRANS-FACTORIAL HepG2 Assay for human Hepatocyte Nuclear Factor 4 alpha (HNF4a) (AID 2282982; active = hit-call score of the fitted dose curve at least 0.9, where 1 is the maximum). Conditions: HepG2 HNF4a transactivation reporter, mRNA readout. A digest of the protocol: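 Endpoint reflects transcriptional activation of a GAL4-UAS reporter by an HNF4a-GAL4 chimera in transfected HepG2 cells, 24 h post-dosing. Fluorescence from RT-PCR products separated by capillary electrophoresis; DMSO baseline.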
Hepatocyte nuclear factor 4-alpha (Homo sapiens), sequence (P41235 whole entry, looked up, the tested form may be a part): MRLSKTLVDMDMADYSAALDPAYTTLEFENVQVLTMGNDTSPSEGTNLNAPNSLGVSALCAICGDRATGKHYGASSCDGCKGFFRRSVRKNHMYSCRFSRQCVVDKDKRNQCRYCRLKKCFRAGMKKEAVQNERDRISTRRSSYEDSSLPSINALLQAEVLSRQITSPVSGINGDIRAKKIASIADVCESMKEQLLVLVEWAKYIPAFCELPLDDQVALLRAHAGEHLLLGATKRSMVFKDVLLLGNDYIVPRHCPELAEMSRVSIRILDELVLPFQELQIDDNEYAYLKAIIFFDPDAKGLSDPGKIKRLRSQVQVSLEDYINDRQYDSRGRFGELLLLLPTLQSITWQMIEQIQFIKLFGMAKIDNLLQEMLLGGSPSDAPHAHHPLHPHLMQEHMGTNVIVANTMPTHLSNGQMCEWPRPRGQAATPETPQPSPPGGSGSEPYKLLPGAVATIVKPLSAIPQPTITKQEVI

Test [17] can be described thus: ATG_NF_kB_CIS: Attagene CIS-FACTORIAL HepG2 Assay for human Nuclear Factor Kappa B (NF-kB) (AID 2282991). Conditions: HepG2 Attagene cis-factorial NF-kB reporter mRNA; actives raise or lower the signal. A digest of the protocol: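 After 24 h compound incubation, transfected HepG2 cells yield total RNA; reporter cDNA is PCR-amplified, end-labelled with 6-FAM, HpaI-digested and analysed on a genetic analyser. Endogenous factor activity, DMSO-referenced bidirectional fit.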

Test [18] has as its target Bile acid receptor (Homo sapiens) (UniProt Q96RI1). Kind of test: ATG_FXR_TRANS: Attagene TRANS-FACTORIAL HepG2 Assay for Farnesoid X Receptor (FXR) (AID 2282979; active = hit-call score of the fitted dose curve at least 0.9, where 1 is the maximum;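 note: hits raise reporter mRNA above DMSO so AC50 marks FXR activation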). Conditions: HepG2 Attagene TRANS FXR-GAL4 reporter transcription. A digest of the protocol: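 HepG2 cells were transiently transfected with GAL4-UAS reporters driven by chimeric NR-Gal4 proteins and dosed for 24 h. Reporter mRNA was quantified by RT-PCR, fluorescent labelling, HpaI digestion and capillary electrophoresis, with gain of signal scored versus DMSO.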

Test [19] in a line: ATG_NFI_CIS: Attagene CIS-FACTORIAL HepG2 Assay for human Nuclear Factor I (NFI) (AID 2282989). The settings on record: HepG2 cis-regulatory reporter, NFI response element transcription; actives raise or lower the signal. A digest of the protocol:
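Read-out: reporter mRNA via RT-PCR plus capillary electrophoresis with fluorescence detection. Transiently transfected HepG2 (endogenous TF activity on cis promoters), 24 h compound exposure; gain or loss of signal fitted against DMSO.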

Test [20] can be described thus: ATG_NRF2_ARE_CIS: Attagene CIS-FACTORIAL HepG2 Assay for human Nuclear Factor Erythroid 2 Related Factor 2 (NFR2) response to Antioxidant Response Elements (ARE) (AID 2282992). The settings on record: HepG2 Attagene ARE/NRF2 reporter, transcription factor activity; actives raise or lower the signal. A digest of the protocol: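 Using transiently transfected HepG2 cells exposed for 24 h, reporter mRNA levels were determined by RT-PCR with fluorescent primer extension and capillary electrophoresis, analysed for gain or loss of signal against DMSO.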

Nuclear respiratory factor 1 (Homo sapiens), sequence (Q16656 whole entry, looked up): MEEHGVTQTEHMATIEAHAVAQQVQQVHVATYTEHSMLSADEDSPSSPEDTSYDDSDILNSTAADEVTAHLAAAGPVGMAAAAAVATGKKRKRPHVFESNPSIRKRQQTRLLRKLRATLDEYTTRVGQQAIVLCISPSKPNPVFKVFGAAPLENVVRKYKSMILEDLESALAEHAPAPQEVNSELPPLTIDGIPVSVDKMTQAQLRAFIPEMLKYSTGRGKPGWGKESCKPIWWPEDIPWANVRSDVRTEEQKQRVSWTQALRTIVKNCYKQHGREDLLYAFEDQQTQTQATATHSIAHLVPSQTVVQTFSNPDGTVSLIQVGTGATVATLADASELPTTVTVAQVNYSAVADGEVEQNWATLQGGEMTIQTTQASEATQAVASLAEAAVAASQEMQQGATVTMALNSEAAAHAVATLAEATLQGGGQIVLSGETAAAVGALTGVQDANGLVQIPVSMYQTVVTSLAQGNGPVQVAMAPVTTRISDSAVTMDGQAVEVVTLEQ
Oxysterols receptor LXR-beta (Homo sapiens), sequence (P55055 whole entry, looked up, the tested form may be a part): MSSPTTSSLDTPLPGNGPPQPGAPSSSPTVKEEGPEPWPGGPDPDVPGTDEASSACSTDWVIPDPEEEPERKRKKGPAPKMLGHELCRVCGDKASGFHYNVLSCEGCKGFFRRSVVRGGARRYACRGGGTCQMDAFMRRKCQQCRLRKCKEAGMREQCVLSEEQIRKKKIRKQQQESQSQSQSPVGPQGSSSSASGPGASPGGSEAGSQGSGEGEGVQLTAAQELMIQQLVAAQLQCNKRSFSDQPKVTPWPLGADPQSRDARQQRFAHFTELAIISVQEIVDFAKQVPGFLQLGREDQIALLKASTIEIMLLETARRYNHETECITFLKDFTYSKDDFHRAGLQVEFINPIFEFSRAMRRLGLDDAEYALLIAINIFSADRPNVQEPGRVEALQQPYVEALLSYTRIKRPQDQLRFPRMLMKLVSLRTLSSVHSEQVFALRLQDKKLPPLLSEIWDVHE
Transcriptional activator Myb (Homo sapiens), sequence (P10242 whole entry, looked up): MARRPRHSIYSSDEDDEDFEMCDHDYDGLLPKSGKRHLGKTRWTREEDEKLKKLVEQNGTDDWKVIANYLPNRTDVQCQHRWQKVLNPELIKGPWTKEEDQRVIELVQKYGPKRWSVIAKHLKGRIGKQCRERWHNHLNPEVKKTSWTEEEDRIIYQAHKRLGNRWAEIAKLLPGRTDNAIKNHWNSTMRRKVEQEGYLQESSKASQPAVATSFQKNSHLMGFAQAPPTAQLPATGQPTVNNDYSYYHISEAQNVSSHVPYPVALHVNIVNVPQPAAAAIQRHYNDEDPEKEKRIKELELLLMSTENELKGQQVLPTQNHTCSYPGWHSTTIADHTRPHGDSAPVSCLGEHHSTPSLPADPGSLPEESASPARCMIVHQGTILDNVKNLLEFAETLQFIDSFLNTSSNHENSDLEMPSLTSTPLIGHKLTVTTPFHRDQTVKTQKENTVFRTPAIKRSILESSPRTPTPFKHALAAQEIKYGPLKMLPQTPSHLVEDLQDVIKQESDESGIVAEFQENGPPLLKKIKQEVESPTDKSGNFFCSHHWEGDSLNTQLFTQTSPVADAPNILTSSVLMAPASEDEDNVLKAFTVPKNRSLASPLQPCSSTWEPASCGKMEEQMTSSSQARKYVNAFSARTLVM
Estrogen-related receptor gamma (Homo sapiens), sequence (P62508 whole entry, looked up, the tested form may be a part): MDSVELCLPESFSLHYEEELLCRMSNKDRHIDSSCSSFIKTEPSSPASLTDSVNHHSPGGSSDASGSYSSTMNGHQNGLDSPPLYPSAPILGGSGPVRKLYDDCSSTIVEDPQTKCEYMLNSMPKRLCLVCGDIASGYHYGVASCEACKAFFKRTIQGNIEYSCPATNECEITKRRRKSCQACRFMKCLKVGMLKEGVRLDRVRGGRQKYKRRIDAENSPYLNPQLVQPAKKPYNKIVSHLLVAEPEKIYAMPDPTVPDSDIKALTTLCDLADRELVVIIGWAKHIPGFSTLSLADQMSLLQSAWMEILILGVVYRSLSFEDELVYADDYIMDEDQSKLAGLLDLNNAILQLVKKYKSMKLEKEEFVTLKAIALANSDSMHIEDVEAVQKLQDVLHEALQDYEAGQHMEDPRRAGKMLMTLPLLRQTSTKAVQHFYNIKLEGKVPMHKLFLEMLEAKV
Oxysterols receptor LXR-alpha (Homo sapiens), sequence (Q13133 whole entry, looked up, the tested form may be a part): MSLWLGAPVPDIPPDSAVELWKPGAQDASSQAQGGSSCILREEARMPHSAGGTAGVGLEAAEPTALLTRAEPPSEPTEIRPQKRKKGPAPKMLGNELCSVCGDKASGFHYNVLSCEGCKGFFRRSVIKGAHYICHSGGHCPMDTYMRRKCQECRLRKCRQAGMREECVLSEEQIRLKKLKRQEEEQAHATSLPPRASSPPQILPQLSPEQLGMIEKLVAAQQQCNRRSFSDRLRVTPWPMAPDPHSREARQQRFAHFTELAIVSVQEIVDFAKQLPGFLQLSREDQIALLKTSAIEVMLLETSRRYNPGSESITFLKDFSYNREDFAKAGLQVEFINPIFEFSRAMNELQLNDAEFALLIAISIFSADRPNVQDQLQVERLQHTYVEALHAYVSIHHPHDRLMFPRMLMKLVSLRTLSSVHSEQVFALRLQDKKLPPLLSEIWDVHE
Cellular tumor antigen p53 (Homo sapiens), sequence (P04637 whole entry, looked up, the tested form may be a part): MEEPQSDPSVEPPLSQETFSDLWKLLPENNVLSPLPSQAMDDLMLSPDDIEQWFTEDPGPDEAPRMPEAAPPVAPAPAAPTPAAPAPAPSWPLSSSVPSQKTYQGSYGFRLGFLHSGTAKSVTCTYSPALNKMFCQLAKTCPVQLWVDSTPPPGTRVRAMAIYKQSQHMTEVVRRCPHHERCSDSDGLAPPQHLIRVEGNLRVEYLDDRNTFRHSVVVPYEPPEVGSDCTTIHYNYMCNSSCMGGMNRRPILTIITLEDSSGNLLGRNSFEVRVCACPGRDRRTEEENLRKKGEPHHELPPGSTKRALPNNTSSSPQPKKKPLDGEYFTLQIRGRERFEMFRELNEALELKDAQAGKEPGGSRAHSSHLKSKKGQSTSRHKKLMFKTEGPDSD
Nuclear receptor subfamily 4 group A member 2 (Homo sapiens), sequence (P43354 whole entry, looked up): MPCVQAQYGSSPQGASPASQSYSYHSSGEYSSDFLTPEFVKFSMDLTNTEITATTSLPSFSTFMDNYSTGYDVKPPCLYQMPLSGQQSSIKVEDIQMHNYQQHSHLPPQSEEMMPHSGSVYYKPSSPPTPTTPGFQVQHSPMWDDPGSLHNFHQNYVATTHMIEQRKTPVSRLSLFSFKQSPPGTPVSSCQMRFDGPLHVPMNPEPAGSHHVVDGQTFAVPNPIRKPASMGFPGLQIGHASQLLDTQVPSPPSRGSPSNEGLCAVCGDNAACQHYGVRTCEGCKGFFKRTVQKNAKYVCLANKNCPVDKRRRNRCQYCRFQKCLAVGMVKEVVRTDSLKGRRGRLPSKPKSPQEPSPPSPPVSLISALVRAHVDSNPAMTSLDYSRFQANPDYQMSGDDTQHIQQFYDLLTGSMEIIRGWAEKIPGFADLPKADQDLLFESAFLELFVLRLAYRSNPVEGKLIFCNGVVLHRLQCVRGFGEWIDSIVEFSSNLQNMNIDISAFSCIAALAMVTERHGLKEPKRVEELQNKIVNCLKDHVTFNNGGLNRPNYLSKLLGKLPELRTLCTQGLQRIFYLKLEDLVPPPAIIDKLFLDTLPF

In the case of `CCOP(=S)(OCC)Oc1ccc2c(C)c(Cl)c(=O)oc2c1`, the call in [1], in test [2], in [3], in test [4], in test [5] and in [6] was inactive. The outcome in [7], in [8], in test [9], in [10], in test [11] and in test [12] was inactive. In addition, the result in [13], in test [14] and in test [15] was inactive.

Consider `CCOC(=O)COc1cc(-c2nn(C)c(OC(F)F)c2Cl)c(F)cc1Cl`, for which the compound was called inactive in [1], in test [2], in test [3], in [4], in test [16] and in test [5]. For the same compound, the call in test [6], in test [7], in test [8], in [9], in test [17] and in test [11] was inactive. The compound was called inactive in test [12], in test [13], in test [14] and in test [15].

A word on the AC50: it is the midpoint of the concentration-response curve, whichever way the signal moves. Regarding `Nc1c(Cl)cc([N+](=O)[O-])cc1Cl`, the outcome in test [1], in test [18], in test [3], in test [4], in [16] and in test [5] was inactive. The call in [6], in test [8], in test [9], in [10], in test [13] and in test [14] was inactive. Also, the result in test [15] was inactive. Moreover, the AC50 in [17] was 59.5 µM (active); in test [11], 50 µM (active).

As for `CCOP(=S)(OCC)OC(Cl)C(Cl)(Cl)Cl` (stereo not given), the result in test [1], in test [3], in test [4], in test [16], in test [5] and in [6] was inactive. Besides, the call in [7], in [8], in [9], in test [19], in [12] and in test [13] was inactive. Besides, in test [14], the result was inactive. The AC50 was 26.4 µM (active) in test [17], 29.2 µM (active) in test [11] and 14.6 µM (active) in [15].

Take `CNC(=O)ON=C(C)SC`: the compound was called inactive in test [2], in test [3], in [4], in test [16], in test [6] and in [8]. Besides, the compound was called inactive in test [9], in test [19], in test [17], in test [11], in test [12] and in test [13]. Also, the outcome in test [14] and in [15] was inactive.

Take `COc1cc(OC)nc(Sc2cccc(Cl)c2C(=O)O)n1`: the compound was classed as inactive in test [1], in [2], in test [3], in test [4], in test [5] and in [6]. The call in test [7], in test [8], in test [9], in test [17], in test [20] and in test [11] was inactive. Also, the compound was classed as inactive in test [12], in test [13], in [14] and in test [15].

As to `CCc1cccc(CC)c1N(COC)C(=O)CCl`, the call in test [2], in test [3], in test [4], in test [16], in [8] and in test [9] was inactive. The call in test [19], in test [17], in test [13] and in test [14] was inactive. The AC50 in test [11] is 3.21 µM (active); in [15] it was 31.4 µM (active).

As for `CN1COCN(Cc2cnc(Cl)s2)C1=N[N+](=O)[O-]`, the compound was called inactive in test [2], in [18], in test [3], in test [4], in test [16] and in test [5]. The compound was classed as inactive in test [6], in test [8], in test [9], in test [17], in [20] and in test [11]. Further, the result in [12], in test [13], in test [14] and in test [15] was inactive.

For the origin of these results see PubChem BioAssay (EPA / NIEHS).
